Screening data as filed in PubChem BioAssay.
L major viab – Leishmania major promastigote growth inhibition, primary screen. Leishmania major promastigotes, resazurin fluorescence viability. inhibition, % at 10 µM. hit rate 9% among 200,000; in the data active = inhibition above about 50%;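 note: promastigotes grown with compound for 44 hours at 28 °C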
Insulin prom inh – inhibitors of insulin promoter-driven GFP, primary screen, imaging, TRM-6 cells (human fetal islet line), eGFP reporter, cell count | reporter expression induced with tamoxifen | inhibition, % at 2 µM | hit rate 0.9% among 130,000 | AID 1273, 2008;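 active = inhibition above the mean plus 3 SD, with well images judged a real hit on visual review, cut at about 60% in these data, passing the limit was not always enough; inconclusive = inhibition over the cutoff but images rejected on review; inactive = inhibition not above the cutoff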
Autophagy HCS – autophagy modulators in MEF cells, primary screen, imaging, high-content, MEF GFP-LC3; MEF GFP-LC3 puncta imaging; test concentration mostly 10 µM; calls only at 10 µM (by protocol); hit rate 0.98% among 190,000; AID 463193, 2010;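 active = percentage of spot-positive cells more than 3 SD above its plate mean, without a fluorescence outlier flag or 80% toxicity; inconclusive = no clear call, values can overlap the other calls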
Ins promoter up – insulin promoter activators in MIN6 cells, imaging, high-content screening, mouse beta cells. hit rate 0.3% among 190,000. MIN6 insulin promoter-GFP reporter; hits give high values. AID 1625, 2009. z-score at 5 µM;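 active = z-score above 3 at 5 µM with at least 500 cells counted in the well; inconclusive = wells under 500 cells, flagged as cytotoxic or low count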
HCT116 PTEN-null – growth suppression of PTEN-null HCT116, primary screen, cell-based, CellTiter-Glo; HCT116 PTEN-null viability, 60 h; hits give low values; viability, % at 10 µM; hit rate 1.2% among 140,000; AID 827, 2007;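 active = viability at or below a set limit, 4 SD under the median of all tested compounds, cut at about 3.7% in these data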;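 note: PTEN knockout HCT116 line with beta catenin targeted HCT116 as companion control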
HCT116 bCat-KO – primary screen for growth suppressors in beta-catenin knockout HCT116 cells (colon tumor, human). HCT116 beta-catenin knockout viability, CellTiter-Glo, 60 h; hits give low values. viability, % at 10 µM. hit rate 1.5% among 140,000;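 active = viability at or under a set limit, the compound median less 4 SD, cut at about 6% in these data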
Hits are given with their value; - = inactive; ? = inconclusive; . = not tested or not shown; + = active, no number. Most compounds without a hit are left out; they make up all but 9.6% or so of the library.

SMILES	L major viab	Insulin prom inh	Autophagy HCS	Ins promoter up	HCT116 PTEN-null	HCT116 bCat-KO
COc1cc(NC(=O)c2cccs2)c(C(=O)OCC(=O)c2cc(C)n(-c3ccc(F)cc3)c2C)cc1OC	90	-	-	-	-	-
O=C(O)CCNc1nc(-c2ccccc2)nc2ccccc12	-	-	-	-	-	-
COC(=O)C1=C(C)N(CC2CC2)C(=O)N[C@H]1c1ccc(Br)cc1	-	-	-	-	-	-
Clc1nc(-c2ccccn2)nc2scc(-c3ccccc3)c12	66	-	-	-	-	-
O=C(NCCCN1CCCC1=O)NC12CC3CC(CC(C3)C1)C2	-	-	-	-	-	-
Cc1cc2ccccc2nc1SCC(=O)N1c2ccccc2CC1C (configuration not stated)	-	100.0	-	-	-	-
COc1ccc(OC)c(S(=O)(=O)N2CCc3ccccc32)c1	95	-	-	-	-	-
Cc1ccc(S(=O)(=O)N2CCN(CC(=O)Nc3ccc([N+](=O)[O-])cc3)CC2)cc1C	-	-	-	-	-	-
COc1ccc(OC)c(C2=NOC(C(=O)NCC3CCCO3)C2)c1 (configuration not stated)	-	.	-	3.7	-	-
COc1ccc(-c2ccc(SCC(=O)c3ccc(F)cc3)nn2)cc1OC	63	.	-	-	.	.
CCOC(=O)N1CCC(N2CCCC(C(=O)c3ccccc3OC)C2)CC1 (configuration not stated)	80	.	-	-	.	.
Cc1cc(Cl)c(OCCCn2ccnc2)c(Br)c1	-	-	-	-	-	-
COc1cc(/C=C/c2c([N+](=O)[O-])c(=O)n(C)c(=O)n2C)cc(OC)c1OC	79	-	-	-	-	-
Cc1ccc(CN2CCNC(=O)C2CC(=O)O)o1 (configuration not stated)	-	.	-	-	-	-
COc1ccc(C(=O)C2CCCN(Cc3cnc(N4CCOCC4)s3)C2)c(OC)c1 (configuration not stated)	84	.	-	-	.	.
Nc1ccc2c(c1)CCC2=O	-	-	-	.	.	.
O=[N+]([O-])c1cc2c(c(CSc3ncccn3)c1)OCOC2	-	-	-	-	.	.
Cc1cccc(N2CCN(CCNC(=O)c3cc4c(s3)CS(=O)(=O)C4)CC2)c1C	98.6	-	-	-	-	-
COc1ccccc1Cn1c(-c2ccccc2OC)nc2ccccc21	98	-	-	.	-	-
Cc1ccc(NC(=O)Cn2cc(S(=O)(=O)c3ccccc3)c(=O)c3cc(F)ccc32)cc1	-	-	-	-	-	-
COc1cc(CNCCCCO)ccc1OCc1ccccc1F	83	-	-	-	.	.
Oc1ccccc1CN(Cc1ccco1)CC(O)COCc1ccc(Cl)cc1 (configuration not stated)	-	-	-	-	-	-
O=C(NC1CC1)C1CCN(C2CCN(C(=O)CCOc3ccccc3)CC2)CC1	-	.	-	-	.	.
COc1ccc(OC(C)C(=O)Nc2ccc(F)cc2F)cc1 (configuration not stated)	-	-	-	-	.	.
CC(C)C(Nc1ccc(S(=O)(=O)N2CCOCC2)cc1[N+](=O)[O-])C(=O)O (configuration not stated)	-	.	-	-	.	.
SMILES	L major viab	Insulin prom inh	Autophagy HCS	Ins promoter up	HCT116 PTEN-null	HCT116 bCat-KO
S=c1[nH]nc(COc2cccc3ccccc23)n1Cc1ccccc1	.	.	.	-	.	.
Cc1ccc(NC(=S)N2CCC(N(C)CC3CCCO3)CC2)cc1C (configuration not stated)	86.5	-	-	-	.	.
O=C(CSc1nc(-c2cccs2)cc(C(F)(F)F)n1)Nc1cc(OCC(F)(F)F)cc([N+](=O)[O-])c1	-	-	-	-	-	2.1
O=C(Nc1cccn2ncnc12)C(Cl)Cl	-	-	-	-	-	-
COc1ccccc1C(=O)NC1CCCCCCC1	-	-	+	.	-	-
COc1ccc2cc(/C=N/NC(=O)CN(c3ccccc3C)S(=O)(=O)c3ccccc3)c(Cl)nc2c1	-	-	+	-	-	-
Cc1ccc(S(=O)(=O)Nc2cc(C(=O)NCCN3CCCC3)ccc2N2CCCCC2)cc1	99	-	-	-	-	-
O=C(O)c1cccc(NCc2ccncc2)c1	-	-	-	-	-	-
CN1CCN(C(=O)CN(C)S(=O)(=O)c2ccc3ccccc3c2)CC1	-	-	+	-	.	.
Cc1nn(C)c(Sc2ccccn2)c1[N+](=O)[O-]	.	.	.	-	.	.
O=C1c2ccccc2-c2onc3ccc(NCCCn4ccnc4)c1c23	100	-	-	.	-	-
Cc1ccc(-c2csc(=S)n2CC(=O)OCC(=O)NCc2ccco2)cc1	-	.	-	-	-	-
CN(C)c1nc(N/N=C\c2ccc(Cl)c([N+](=O)[O-])c2)nc(Nc2ccc(F)cc2)n1	97.4	-	-	.	.	.
CSc1ccc(CN2CCN(Cc3ccc([N+](=O)[O-])cc3)CC2)cc1	91	-	-	-	.	.
c1ccc(COc2ccc(OCCCNC3CCCC3)cc2)cc1	100.2	-	-	-	-	-
CCN(CC)c1ccc2cc(-c3nc4ccccc4n3C)c(=O)oc2c1	-	-	-	-	-	-
COCCn1c(SCC(=O)Nc2ccc3c(c2)OCCO3)nnc1-c1c[nH]c2ccccc12	-	.	-	-	-	-
Cc1ccc(-n2c(SCC(=O)N/N=C/c3c(C)nn(-c4ccccc4)c3C)nc3ccccc3c2=O)cc1	-	.	+	-	-	-
CCc1cc2c(-n3nc(C)cc3C)ncnc2s1	-	-	-	.	-	-
O=C(Cn1cnc2c(cnn2-c2ccc(Cl)cc2)c1=O)N1CCN(c2ccccc2)CC1	-	-	-	-	.	.
CCOCCCNC(=O)C1CCCN1S(=O)(=O)c1ccc(Cl)cc1 (configuration not stated)	93.3	-	-	-	-	-
COc1ccc(Cn2cccc(NC(=O)Nc3cccc(C#N)c3)c2=O)cc1	-	-	-	-	-	-
CN1/C(=C\C(=O)c2cccnc2)C(C)(C)c2ccccc21	-	-	-	-	-	-
O=C(CSc1nc2cc(C(F)(F)F)ccc2n1Cc1ccccc1)NC1CCS(=O)(=O)C1 (configuration not stated)	97	-	-	-	-	-
CSc1nsc(/C=C/Nc2ccc(C)cc2)c1C#N	-	-	-	3.5	-	-
